Assay results published in PubChem BioAssay (Tox21).
Inconclusive results are not listed. Calls of active or inactive are those of the source. Unless noted, calls come from the whole dose curve; as a rule, active = well fitted curve in the direction sought with a large enough effect in the repeat runs; inconclusive = weak or mixed curves; inactive = no such curve, though single readings can be large; an effect the other way counts as inactive or inconclusive.

Tests used:
[1] = A CellTox Green Cytotoxicity Assay to monitor cytotoxicity in HEK293 cells - 32 hour (AID 1224881); note: nearly all actives have a fitted effect of over 40% in size
Outline: (§1)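 Cells (HEK293, 600/well) and dye reagent are dispensed together. After 5 h at 37 C, 23 nL compound is pinned in. Plates stay at 37 C for 40 h with fluorescence read at 0h, 8h, 16h, 24h, 32h and 40h.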

[2] = A CellTox Green Cytotoxicity Assay to monitor cytotoxicity in HepG2 cells - 0 hour (AID 1224882); note: nearly all actives have a fitted effect of over 35% in size
Outline: (§2)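 Cells and non-lytic dye reagent are dispensed together (600 HepG2 cells/well) and incubated 5 h before DMSO compound transfer. Kinetic fluorescence is then recorded in the same wells during 40 h at 37 C.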

[3] = A CellTox Green Cytotoxicity Assay to monitor cytotoxicity in HepG2 cells - 32 hour (AID 1224883); note: nearly all actives have a fitted effect of over 50% in size
Outline: as §2

[4] = A CellTox Green Cytotoxicity Assay to monitor cytotoxicity in HEK293 cells - 8 hour (AID 1224884); note: nearly all actives have a fitted effect of over 35% in size
Outline: as §1

[5] = qHTS RealTime-Glo MT Cell Viability Assay in HEK293 cells - 24 hour (AID 1224886); note: top concentration of the series differs between compounds; nearly all actives have a fitted effect of over 50% in size
Outline: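 HEK293 cells seeded with NanoLuc/prosubstrate reagent, rested 5 h at 37 C, then dosed and kept at 37 C up to 40 h. Nonlytic real-time luminescence from viable cells read at 0, 8, 16, 24, 32 and 40 h.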

[6] = qHTS RealTime-Glo MT Cell Viability Assay in HEK293 cells - 8 hour (AID 1224887); note: top concentration of the series differs between compounds; nearly all actives have a fitted effect of over 50% in size
Outline: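 Real-time viability in HEK293: signal arises when living cells convert a prosubstrate for NanoLuc in the medium, so luminescence tracks viable cell number. Compound (23 nL, DMSO) added 5 h post-seeding; kinetic reads at 0–40 h, 37 C.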

[7] = A CellTox Green Cytotoxicity Assay to monitor cytotoxicity in HEK293 cells - 16 hour (AID 1224888); note: nearly all actives have a fitted effect of over 35% in size
Outline: as §1

[8] = qHTS RealTime-Glo MT Cell Viability Assay in HepG2 cells - 0 hour (AID 1224889); note: nearly all actives have a fitted effect of over 50% in size
Outline: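 HepG2 cells (600/well) were dispensed with RealTime-Glo reagents, incubated 5 h at 37 °C, then treated with compounds in DMSO for up to 40 h. Nonlytic NanoLuc luminescence reflecting viable cells was read at each stated time point.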

[9] = A CellTox Green Cytotoxicity Assay to monitor cytotoxicity in HepG2 cells - 8 hour (AID 1224890); note: nearly all actives have a fitted effect of over 45% in size
Outline: as §2

[10] = qHTS assay to identify small molecule antagonists of the estrogen receptor alpha (ER-alpha) signaling pathway using the BG1 cell line in the presence of 0.1 nM 17-beta-estradiol - cell viability counter screen (AID 1259241); note: nearly all actives have a fitted effect of over 40% in size
Outline: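 Live-cell protease activity (CellTiter-Fluor fluorescence, 30 min) was read in the same wells after VM7Luc4E2 cells had been exposed to compounds with 0.1 nM 17beta-estradiol for 22 hr at 37C.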

[11] = qHTS assay to identify small molecule antagonists of the androgen receptor (AR) signaling pathway using the MDA cell line in the presence of 0.5 nM R1881 - cell viability counter screen (AID 1259242); note: nearly all actives have a fitted effect of over 45% in size
Outline: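 Steps: plate MDA-kb2 cells, rest 5 hr at 37C without CO2; pin in compounds in DMSO; add R1881 to 0.5 nM final; incubate 16 hr; add CellTiter-Fluor, 30 min; read fluorescence.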

[12] = qHTS assay to identify small molecule HDAC inhibitors (AID 1259364);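 note: wild-type HCT-116 cells with endogenous class I/II HDAC activity; top concentration of the series differs between compounds; nearly all actives have a fitted effect of over 45% in size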
Outline: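 Cells (HCT-116, wild type) are seeded at 1,500 per well, incubated overnight, treated with compound in DMSO for 2 hr, then developed with HDAC-Glo I/II reagent for 30 min at room temperature.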

[13] = qHTS assay to identify small molecule agonists of the sonic hedgehog signaling (Shh) pathway - cell viability counter screen (AID 1259366); note: nearly all actives have a fitted effect of over 50% in size
Outline: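 CellTiter-Fluor fluorescence read-out, 1 hr at 37C, added after 23hr compound exposure. Cells: 3T3 Gli1-Luc, an NIH/3T3 clone with stably integrated Gli1-Luc reporter, plated 4hr before compound.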

[14] = qHTS assay to identify small molecule antagonists of the sonic hedgehog signaling (Shh) pathway - cell viability counter screen (AID 1259367); note: nearly all actives have a fitted effect of over 55% in size
Outline: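 Viability was read by CellTiter-Fluor fluorescence in the same wells, reagent added 23 hr into compound treatment and incubated 1 hr at 37C. The 3T3 Gli1-Luc reporter cells (2,000/well) received conditioned medium after compound and ran 24 hr.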

[15] = target: Estrogen receptor (Homo sapiens) (UniProt P03372); test: qHTS assay to identify small molecule antagonists of the estrogen receptor alpha (ER-alpha) signaling pathway using the BG1 cell line in the presence of 0.1 nM 17-beta-estradiol (AID 1259244); note: nearly all actives have a fitted effect of over 50% in size
Outline: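 Antagonist mode: compounds in DMSO are pinned onto VM7Luc4E2 reporter cells, 0.1 nM final 17beta-estradiol is added, and after 22 h at 37C luciferase luminescence is measured with ONE-Glo.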

[16] = qHTS assay to identify small molecule phospholipidosis (PLD) inducers (AID 1259344; active = well fitted curve in the direction sought with a large enough effect; an effect the other way counts as inactive or inconclusive)
Outline: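 Phospholipid accumulation was scored by imaging: fixed, Hoechst-counterstained HepG2 cells stained with LipidTOX Red after 24 h compound exposure at 37 C. Read-outs were pit count and pit intensity per well or per cell, with amiodarone and DMSO controls.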

[17] = qHTS assay to identify small molecule agonists of the sonic hedgehog signaling (Shh) pathway (AID 1259368; calls by dose curve;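 note: NIH/3T3-derived 3T3Gli1-Luc cells carrying a stable Gli1-driven firefly luciferase reporter; series mostly up to about 92 µM; nearly all actives have a fitted effect of over 15% in size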)
Outline: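 Cells of a mouse NIH/3T3 clone stably expressing luciferase under the Gli1 transcriptional response element are exposed to test chemicals for 24 hr at 37 C. Pathway activation is detected as a rise in luminescence.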

[18] = qHTS assay to identify small molecule HDAC inhibitors - cell viability counter screen (AID 1259365)
Outline: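 HCT-116 (wild type), 1,500 cells/well, overnight 37C/5% CO2; compound in DMSO 2hr; CellTiter-Glo 30min RT; luminescence read.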

Measured: Potency

Chain of Estrogen receptor (Homo sapiens) (P03372 whole entry, looked up): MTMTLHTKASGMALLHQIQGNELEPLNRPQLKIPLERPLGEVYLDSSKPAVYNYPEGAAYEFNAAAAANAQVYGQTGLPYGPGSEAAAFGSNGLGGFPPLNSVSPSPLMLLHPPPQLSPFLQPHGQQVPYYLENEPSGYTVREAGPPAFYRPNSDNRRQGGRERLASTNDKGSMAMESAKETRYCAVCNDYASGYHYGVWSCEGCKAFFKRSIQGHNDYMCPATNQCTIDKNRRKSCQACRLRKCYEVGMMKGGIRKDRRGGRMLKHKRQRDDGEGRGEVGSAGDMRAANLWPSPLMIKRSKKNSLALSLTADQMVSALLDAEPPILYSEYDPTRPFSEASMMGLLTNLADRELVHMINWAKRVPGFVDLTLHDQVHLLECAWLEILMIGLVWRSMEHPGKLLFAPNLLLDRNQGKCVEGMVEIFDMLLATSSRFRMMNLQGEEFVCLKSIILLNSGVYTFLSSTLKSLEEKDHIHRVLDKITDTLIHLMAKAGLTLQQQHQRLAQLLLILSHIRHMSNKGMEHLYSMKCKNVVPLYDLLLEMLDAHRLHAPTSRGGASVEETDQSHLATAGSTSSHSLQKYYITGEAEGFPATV

Brc1ccc(Br)cc1
inactive: [1] | [2] | [3] | [4] | [5] | [6] | [7] | [8] | [9] | [10] | [11] | [12] | [13] | [14]

C[N+](C)(C)CC(=O)O
inactive: [1] | [2] | [3] | [4] | [5] | [6] | [7] | [8] | [10] | [15] | [16] | [12] | [13] | [14] | [17]

CCCCC(C#N)(Cn1cncn1)c1ccc(Cl)cc1 (stereo not drawn)
inactive: [1] | [2] | [4] | [5] | [6] | [7] | [8] | [9] | [10] | [11] | [15] | [12] | [14]

CCCCSP(=O)(SCCCC)SCCCC
inactive: [1] | [2] | [3] | [4] | [5] | [6] | [7] | [8] | [9] | [10] | [11] | [12] | [18] | [13] | [14] | [17]
